Laboratory results from PubChem BioAssay (EPA / NIEHS).
The source made the active and inactive calls. Rule for the calls: active = hit-call score of the fitted dose curve at least 0.9, where 1 is the maximum; inactive = score below 0.9.

Biological target: Hepatocyte nuclear factor 6 (Homo sapiens) (UniProt Q9UBC0)
Assay: ATG_HNF6_CIS: Attagene CIS-FACTORIAL HepG2 Assay for human Hepatocyte Nuclear Factor 6 (HNF6) (AID 2282952)
Conditions: HepG2 Attagene cis-factorial HNF6 reporter transcription; actives raise or lower the signal
In short: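 Readout: fluorescent reporter-transcript fragments resolved by capillary electrophoresis after RT-PCR, reflecting endogenous factor activity in transfected HepG2. Exposure 24 h. Gain or loss of signal fitted bidirectionally against DMSO.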

Sequence of Hepatocyte nuclear factor 6 (Homo sapiens) (Q9UBC0 whole entry, looked up): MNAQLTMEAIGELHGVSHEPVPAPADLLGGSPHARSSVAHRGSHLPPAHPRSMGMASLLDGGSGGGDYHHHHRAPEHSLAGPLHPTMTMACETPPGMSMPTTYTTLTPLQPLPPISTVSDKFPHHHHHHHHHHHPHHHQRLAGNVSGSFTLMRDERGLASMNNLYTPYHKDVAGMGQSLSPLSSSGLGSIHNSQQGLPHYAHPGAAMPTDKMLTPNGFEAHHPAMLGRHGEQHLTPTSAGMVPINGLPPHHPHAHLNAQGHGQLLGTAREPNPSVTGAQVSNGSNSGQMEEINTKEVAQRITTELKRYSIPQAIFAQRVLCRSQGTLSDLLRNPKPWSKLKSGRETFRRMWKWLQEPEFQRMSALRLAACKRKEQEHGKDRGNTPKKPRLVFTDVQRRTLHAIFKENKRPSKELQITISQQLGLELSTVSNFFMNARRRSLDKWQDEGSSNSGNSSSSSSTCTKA

Structure (SMILES)	outcome	AC50
O=C(O)C(F)(F)OC(F)(F)C(F)(F)OC(F)(F)C(=O)O	inactive	–
N#Cc1cc([N+](=O)[O-])ccc1N	inactive	–
COP(=O)(O)OC	inactive	–
CCOS(=O)(=O)OCC	inactive	–
Nc1cc2c3c(c1)C(c1ccccc1)=N[C@@H](NC(=O)c1cccnc1)C(=O)N3CC2	inactive	–
Oc1ccc(I)cc1	inactive	–
C/C(=N\NC(=O)Nc1cc(F)cc(F)c1)c1ncccc1C(=O)O	inactive	–
CCOP(=S)(OCC)SCSCC	inactive	–
OCC(F)(F)OC(F)(F)C(F)(F)OC(F)(F)C(F)(F)OC(F)(F)CO	inactive	–
[N-]=[N+]=[N-]	inactive	–
O=S1(=O)OCC2C(CO1)C1(Cl)C(Cl)=C(Cl)C2(Cl)C1(Cl)Cl (centres undefined)	inactive	–
Oc1ccccc1Br	inactive	–
FC(F)(F)C(F)(C(F)(F)F)C(F)(F)C(F)(F)CC1CO1 (centres undefined)	inactive	–
C=CC(=O)OCC(CC)(COC(=O)C=C)COC(=O)C=C	inactive	–
CC1(C)CN=C(NN=C(/C=C/c2ccc(C(F)(F)F)cc2)/C=C/c2ccc(C(F)(F)F)cc2)NC1	–	17.3 µM (active)
CCOP(=S)(OCC)SCn1nnc2ccccc2c1=O	inactive	–
O=C(O)C=CC(F)(C(F)(F)F)C(F)(F)F	inactive	–
O=C(O)C(F)(OC(F)(F)C(F)(F)C(F)(F)F)C(F)(F)F (centres undefined)	inactive	–
CC1=C(C(=O)Nc2ccccc2)S(=O)(=O)CCO1	–	45.4 µM (active)
O=P1(N(CCCl)CCCl)NCCCO1 (centres undefined)	inactive	–

Structure (SMILES)	outcome	AC50
OCC1CO1 (centres undefined)	inactive	–
Nc1ccc(Cl)cc1	inactive	–
CNC(=O)Oc1ccc(N(C)C)c(C)c1	inactive	–
Nc1ccc(Sc2ccc(N)cc2)cc1	inactive	–
c1ccc2c(c1)sc1ccccc12	inactive	–
CC(O)C#N (centres undefined)	inactive	–
OCC(F)(F)OC(F)(F)C(F)(F)OC(F)(F)CO	inactive	–
CCCCN(CCCC)N=O	inactive	–
CC(O)C(F)(F)C(F)(F)F (centres undefined)	inactive	–
CCN(CC)c1ccccc1	inactive	–
O=C(O)C(F)(F)C(F)(F)C(=O)O	inactive	–
CCCCc1ccccc1	inactive	–
N#Cc1c(-c2ccc(Cl)cc2)[nH]c(C(F)(F)F)c1Br	inactive	–
O=[N+]([O-])c1ccccc1	inactive	–
CCOC(=O)c1ccccc1C(=O)OCC	inactive	–
c1nc[nH]n1	inactive	–
CCC(C)(C)c1ccc(O)cc1	inactive	–
c1cc2c3c(cccc3c1)CC2	inactive	–
O=C(O)C(Cl)Cl	inactive	–

Biological target: Heat shock factor protein 1 (Homo sapiens) (UniProt Q00613)
Assay: ATG_HSE_CIS: Attagene CIS-FACTORIAL HepG2 Assay for human Heat Shock Transcription Factor 1 (HSE) (AID 2282953)
Conditions: HepG2 HSE cis-reporter, Attagene RNA transcription; actives raise or lower the signal
In short: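 Endogenous transcription factor activity captured via cis-promoter reporter units transfected into HepG2; treatment lasted 24 h. Fluorescence intensity of reporter fragments analysed with bidirectional curve fitting, DMSO baseline.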

Sequence of Heat shock factor protein 1 (Homo sapiens) (Q00613 whole entry, looked up): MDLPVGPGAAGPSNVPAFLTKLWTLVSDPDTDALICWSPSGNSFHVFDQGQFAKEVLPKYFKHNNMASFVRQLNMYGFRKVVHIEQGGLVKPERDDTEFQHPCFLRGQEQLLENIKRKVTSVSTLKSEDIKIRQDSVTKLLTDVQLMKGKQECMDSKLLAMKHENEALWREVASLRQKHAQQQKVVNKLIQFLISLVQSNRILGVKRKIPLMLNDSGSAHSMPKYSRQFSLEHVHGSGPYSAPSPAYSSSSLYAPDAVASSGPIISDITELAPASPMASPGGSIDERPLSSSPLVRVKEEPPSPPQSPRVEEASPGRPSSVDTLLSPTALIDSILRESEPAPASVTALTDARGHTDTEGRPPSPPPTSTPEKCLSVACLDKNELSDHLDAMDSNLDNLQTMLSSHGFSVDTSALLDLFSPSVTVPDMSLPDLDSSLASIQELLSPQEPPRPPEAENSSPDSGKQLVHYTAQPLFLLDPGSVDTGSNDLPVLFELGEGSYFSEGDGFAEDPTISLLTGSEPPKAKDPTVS

Structure (SMILES)	outcome	AC50
O=C(O)C(F)(F)OC(F)(F)C(F)(F)OC(F)(F)C(=O)O	inactive	–
N#Cc1cc([N+](=O)[O-])ccc1N	inactive	–
COP(=O)(O)OC	inactive	–
Nc1cc2c3c(c1)C(c1ccccc1)=N[C@@H](NC(=O)c1cccnc1)C(=O)N3CC2	inactive	–
Oc1ccc(I)cc1	inactive	–
C/C(=N\NC(=O)Nc1cc(F)cc(F)c1)c1ncccc1C(=O)O	inactive	–
CCOP(=S)(OCC)SCSCC	inactive	–
OCC(F)(F)OC(F)(F)C(F)(F)OC(F)(F)C(F)(F)OC(F)(F)CO	inactive	–
[N-]=[N+]=[N-]	inactive	–
O=S1(=O)OCC2C(CO1)C1(Cl)C(Cl)=C(Cl)C2(Cl)C1(Cl)Cl (centres undefined)	–	142 µM (active)
Oc1ccccc1Br	inactive	–
FC(F)(F)C(F)(C(F)(F)F)C(F)(F)C(F)(F)CC1CO1 (centres undefined)	inactive	–
C=CC(=O)OCC(CC)(COC(=O)C=C)COC(=O)C=C	inactive	–
CC1(C)CN=C(NN=C(/C=C/c2ccc(C(F)(F)F)cc2)/C=C/c2ccc(C(F)(F)F)cc2)NC1	–	18 µM (active)
CCOP(=S)(OCC)SCn1nnc2ccccc2c1=O	–	166 µM (active)
O=C(O)C=CC(F)(C(F)(F)F)C(F)(F)F	inactive	–
O=C(O)C(F)(OC(F)(F)C(F)(F)C(F)(F)F)C(F)(F)F (centres undefined)	inactive	–
CC1=C(C(=O)Nc2ccccc2)S(=O)(=O)CCO1	inactive	–

Structure (SMILES)	outcome	AC50
O=P1(N(CCCl)CCCl)NCCCO1 (centres undefined)	inactive	–
OCC1CO1 (centres undefined)	inactive	–
Nc1ccc(Cl)cc1	inactive	–
CNC(=O)Oc1ccc(N(C)C)c(C)c1	inactive	–
Nc1ccc(Sc2ccc(N)cc2)cc1	inactive	–
c1ccc2c(c1)sc1ccccc12	inactive	–
CC(O)C#N (centres undefined)	inactive	–
OCC(F)(F)OC(F)(F)C(F)(F)OC(F)(F)CO	inactive	–
CCCCN(CCCC)N=O	inactive	–
CC(O)C(F)(F)C(F)(F)F (centres undefined)	inactive	–
CCN(CC)c1ccccc1	inactive	–
O=C(O)C(F)(F)C(F)(F)C(=O)O	inactive	–
N#Cc1c(-c2ccc(Cl)cc2)[nH]c(C(F)(F)F)c1Br	–	47.3 µM (active)
CCOC(=O)c1ccccc1C(=O)OCC	inactive	–
c1nc[nH]n1	inactive	–
CCC(C)(C)c1ccc(O)cc1	inactive	–
c1cc2c3c(cccc3c1)CC2	inactive	–
O=C(O)C(Cl)Cl	inactive	–

System: not listed separately
Assay: ATG_MRE_CIS: Attagene CIS-FACTORIAL HepG2 Assay for human Metal Responsive Element (MRE) (AID 2282954)
Conditions: HepG2 MRE cis-reporter transcription, Attagene multiplex; actives raise or lower the signal
In short: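 RT-PCR/capillary electrophoresis readout of reporter mRNA, 24 h post-dosing, in HepG2 cells transfected with multiplexed cis-regulated reporter constructs. Gain or loss of signal fitted bidirectionally against DMSO baseline.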

Structure (SMILES)	outcome	AC50
O=C(O)C(F)(F)OC(F)(F)C(F)(F)OC(F)(F)C(=O)O	inactive	–
N#Cc1cc([N+](=O)[O-])ccc1N	inactive	–
COP(=O)(O)OC	inactive	–
CCOS(=O)(=O)OCC	inactive	–
Nc1cc2c3c(c1)C(c1ccccc1)=N[C@@H](NC(=O)c1cccnc1)C(=O)N3CC2	–	71.5 µM (active)
Oc1ccc(I)cc1	inactive	–
C/C(=N\NC(=O)Nc1cc(F)cc(F)c1)c1ncccc1C(=O)O	inactive	–
CCOP(=S)(OCC)SCSCC	–	151 µM (active)
OCC(F)(F)OC(F)(F)C(F)(F)OC(F)(F)C(F)(F)OC(F)(F)CO	inactive	–
[N-]=[N+]=[N-]	inactive	–
O=S1(=O)OCC2C(CO1)C1(Cl)C(Cl)=C(Cl)C2(Cl)C1(Cl)Cl (centres undefined)	–	163 µM (active)
Oc1ccccc1Br	inactive	–
FC(F)(F)C(F)(C(F)(F)F)C(F)(F)C(F)(F)CC1CO1 (centres undefined)	inactive	–
C=CC(=O)OCC(CC)(COC(=O)C=C)COC(=O)C=C	–	9.05 µM (active)
CC1(C)CN=C(NN=C(/C=C/c2ccc(C(F)(F)F)cc2)/C=C/c2ccc(C(F)(F)F)cc2)NC1	–	6.34 µM (active)
CCOP(=S)(OCC)SCn1nnc2ccccc2c1=O	–	78.5 µM (active)
O=C(O)C=CC(F)(C(F)(F)F)C(F)(F)F	inactive	–
O=C(O)C(F)(OC(F)(F)C(F)(F)C(F)(F)F)C(F)(F)F (centres undefined)	inactive	–
CC1=C(C(=O)Nc2ccccc2)S(=O)(=O)CCO1	–	9.73 µM (active)
O=P1(N(CCCl)CCCl)NCCCO1 (centres undefined)	inactive	–

Structure (SMILES)	outcome	AC50
OCC1CO1 (centres undefined)	inactive	–
Nc1ccc(Cl)cc1	inactive	–
CNC(=O)Oc1ccc(N(C)C)c(C)c1	inactive	–
Nc1ccc(Sc2ccc(N)cc2)cc1	–	77.3 µM (active)
c1ccc2c(c1)sc1ccccc12	inactive	–
CC(O)C#N (centres undefined)	inactive	–
OCC(F)(F)OC(F)(F)C(F)(F)OC(F)(F)CO	inactive	–
CCCCN(CCCC)N=O	inactive	–
CC(O)C(F)(F)C(F)(F)F (centres undefined)	inactive	–
CCN(CC)c1ccccc1	inactive	–
O=C(O)C(F)(F)C(F)(F)C(=O)O	inactive	–
CCCCc1ccccc1	inactive	–
N#Cc1c(-c2ccc(Cl)cc2)[nH]c(C(F)(F)F)c1Br	–	0.956 µM (active)
O=[N+]([O-])c1ccccc1	inactive	–
CCOC(=O)c1ccccc1C(=O)OCC	inactive	–
c1nc[nH]n1	inactive	–
CCC(C)(C)c1ccc(O)cc1	inactive	–
c1cc2c3c(cccc3c1)CC2	inactive	–
O=C(O)C(Cl)Cl	inactive	–
